Assay outcomes deposited in PubChem by National Center for Advancing Translational Sciences (NCATS).
The list is not random: actives were taken first. Their share in the collection is about 19%.
ELG1 repair inh – ELG1-dependent DNA repair inhibition | HEK293T ELG1-luciferase reporter, luminescence, 16 h; DNA damage induced by 5-fluorouridine | AID 504467 | actives 2.3% (n = 330,000) | Potency, µM (highest dose often 46.1 µM), for inactives: top-dose activity change, negative = inhibition, usual class: inhibitors; note: potency is the fitted concentration of half-maximal effect; nearly all actives have a fitted effect of over 55% in size
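Step one: seed 2,000 cells per well. Step two: pin-transfer compound or DMSO alongside 5-fluorouridine. Step three: incubate 16 hr, 37 °C, 5% CO2. Step four: add ONE-Glo, wait 30 min, read luminescence.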
DT40 TDP1 no CPT – qHTS for Inhibitors of human tyrosyl-DNA phosphodiesterase 1 (TDP1): qHTS in cells in absence of CPT; actives 15% (n = 420,000); AID 686978, 2013; DT40 Tdp1-/- hTDP1 cells, no CPT, ATP luminescence, 48 h; Potency, µM (doses to about 46.2 µM), for inactives: at the highest dose activity change, negative = growth inhibition, hits mostly inhibitors; note: potency is the fitted concentration of half-maximal effect; nearly all actives have a fitted effect of over 55% in size
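Camptothecin absent (DMSO only). Human TDP1-complemented DT40 knockout cells, 400 cells/well, 37 °C for minimum 48 hr; ATP measured via CellTiter-Glo, 30 min dark incubation, luminescence.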
HT1080-NT tox – kills 2HG-producing HT-1080-NT fibrosarcoma cells | AID 686970 | actives 1.6% (n = 360,000) | HT-1080-NT fibrosarcoma viability, CellTiter-Glo ATP luminescence, 48 h | Potency, µM (highest dose often 46.1 µM), without a hit: at the highest dose activity, negative = less viability, usual class: cytotoxic;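 note: NT is the 2HG producing partner of a matched IDH1 knockdown line; potency is the fitted concentration of half-maximal effect; 0% = DMSO-treated cells and -100% = media-only wells without cells; nearly all actives have a fitted effect of over 55% in size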
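HT-1080-NT fibrosarcoma cells (2HG-overproducing), 750 cells/well in RPMI with 5% FBS, dosed after 2 h and incubated 48 h at 37C. CellTiter-Glo luminescence normalized to DMSO and no-cell wells; concentration-response curves fitted and classed.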
DT40 TDP1 CPT – DT40-hTDP1 cell growth loss with CPT | chicken DT40 Tdp1-/-;hTDP1 cells + 20 nM CPT, ATP luminescence, 48 h | Potency, µM (top dose mostly 46.2 µM), inactives show at the top dose activity change, negative = growth inhibition, most hits filed as inhibitors | actives 12% (n = 420,000); note: potency is the fitted concentration of half-maximal effect; nearly all actives have a fitted effect of over 55% in size
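Chicken DT40 Tdp1-/- cells stably complemented with human TDP1 were seeded at 400 cells/well in medium containing 20 nM camptothecin, exposed to pin-transferred compounds, and grown at 37 °C for at least 48 hr. Viability was read as ATP luminescence.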
HT1080 IDH1KD tx – toxicity to HT-1080 IDH1 knockdown cells (counter line); HT-1080 IDH1 knockdown viability, ATP luminescence, 48 h; actives 2% (n = 360,000); Potency, µM (doses to about 46.1 µM), for the others: at the highest dose activity, negative = toxicity, actives largely listed as cytotoxic;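 note: potency is the fitted concentration of half-maximal effect; 0% = DMSO wells and -100% = cell-free medium wells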
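Assay cells: HT-1080 with IDH1 knockdown, 750 per well, RPMI/5% FBS. Exposure: 48 h at 37 °C following 2 h pre-incubation. Read: CellTiter-Glo luminescence; fitted concentration-response, curve class assigned.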
IL1B secr inh – inflammasome signaling inhibition, IL-1 beta readout; actives 4.7% (n = 360,000); AID 743279; THP-1 LPS/ATP IL-1B secretion, AlphaLISA, 16 h; hits give low values; activity change, % at 57.5 µM; in the data active = activity change below about -50%; inconclusive = mostly about -30% to -49%
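Secreted IL-1B measured by AlphaLISA bead assay after 16 h compound exposure of THP-1 cells; compounds (final up to 57.5 uM) added 1 h before LPS (250 ng/mL) and ATP (1.25 mM) stimulation; lower signal means less secretion.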
* = called active by the depositor; ? = inconclusive; . = not tested or not shown. Unless noted, calls come from the whole dose curve; as a rule, active = well fitted curve in the direction sought with a large enough effect; inconclusive = small, poorly fitted or top-dose-only effect, or another doubt; inactive = no such curve, though single readings can be large; an effect the other way counts as inactive or inconclusive. Unless noted, % is set by controls: 0 for no effect and ±100 for the full control effect.

SMILES	ELG1 repair inh	DT40 TDP1 no CPT	HT1080-NT tox	DT40 TDP1 CPT	HT1080 IDH1KD tx	IL1B secr inh
Cc1ccc(C)c(NS(=O)(=O)c2ccc3oc(=O)c4ncn(C)c4c3c2)c1	.	-17%	.	-24%	.	.
O=C(N/N=C/c1c(O)n(-c2ccccc2Cl)c(=O)c2ccccc12)C1COc2ccccc2O1 (stereo not drawn)	?	?	?	?	?	51
C=CS(=O)(=O)c1sc(Cl)c(N2CCOCC2)c1[N+](=O)[O-]	-11%	2.9µM*	?	1.6µM*	10µM*	-112*
COc1ccc2nc3cc(Cl)ccc3c(C#N)c2c1	7%	2%	8%	14%	9%	18
CC1(C)CNC(=O)c2sc(NC(=O)c3ccccc3)nc2C1	?	-26%	-2%	?	2%	3
CCOC(=O)[C@@H](CCc1ccccc1)N[C@H](C)C(=O)N1[C@H](C(=O)O)C[C@@H]2CCC[C@@H]21	-15%	-6%	22%	0%	-4%	-17
COc1cc(/C=C/c2sc3ccccc3[n+]2CCCS(=O)(=O)[O-])ccc1O	-11%	?	-11%	?	-13%	2
Cc1oc(-c2ccc(Cl)cc2)nc1CS(=O)CC(=O)NCCCN1CCCC(C)C1 (stereo not drawn)	11%	?	?	?	?	?
CCCC[C@@H]1CN=C(N)N1CC(C)(C)C	.	23µM*	13%	?	8%	14
CN(C)CCCN(C(=O)c1cc(-c2cccs2)nc2ccccc12)c1nc2c(F)cccc2s1	-18%	-11%	?	?	?	-74*
COc1ccc(CC(=O)Nc2cccc(/C(C)=N/NC(=O)C3(C)CC3(Br)Br)c2)cc1 (stereo not drawn)	-26%	?	4%	16µM*	-15%	26
Cc1ccc(OCc2cc(C(=O)N(C)Cc3cc(C4CC4)n[nH]3)no2)cc1C	16%	23µM*	-16%	?	8%	3
O=C(NCCc1nc2ccccc2n1Cc1ccc(Cl)cc1Cl)c1ccco1	.	1.8µM*	.	1.8µM*	.	.
O=C(Nc1ccc(Cl)cc1)C1CCCCN1S(=O)(=O)c1ccccc1 (stereo not drawn)	0%	7.3µM*	?	?	?	-10
NCCCC[C@@H](N)C(=O)O	.	-21%	.	9%	.	.
COc1ccc(-n2c(C)c(C(C)=O)c3cc(OC(=O)c4ccc(C)cc4)ccc32)cc1	.	23µM*	.	?	.	.
CCN1CCN(S(=O)(=O)c2ccc(Cl)c(C(=O)N(C)Cc3cccc(OC)c3)c2)CC1	?	-19%	-2%	-21%	-8%	?
COc1ccc(NC(=O)CN(C)S(=O)(=O)c2ccc3nc(C)sc3c2)cc1Cl	.	8.2µM*	.	23µM*	.	.
Cc1ccc(S(=O)(=O)N(C)[C@H]2C[C@H]3c4[nH]c5ccccc5c4CCN3C[C@H]2[C@H](C)O)cc1	.	?	-27%	21µM*	-25%	-7
Cc1ccccc1S(=O)Cc1ccc(C(=O)N2CCN(c3cccc(C)c3C)CC2)o1 (stereo not drawn)	.	0.82µM*	.	0.65µM*	.	.
COc1nc(Oc2ccc(=O)n(-c3ccccc3)n2)nc(N(C)C)n1	.	-1%	.	-17%	.	.
N=c1n(CCN2CCOCC2)c2ccccc2n1CC(=O)c1cccc([N+](=O)[O-])c1	?	23µM*	0%	16µM*	-18%	-2
Cc1ccc(-n2c(SCc3ccccc3F)nc3[nH]ncc3c2=O)cc1Cl	.	15µM*	.	21µM*	.	.
COc1cccc(NC(=O)CN2C(=O)c3cccc4cccc2c34)c1	.	-22%	.	-9%	.	.
CCC(=O)N1CCc2cc(Br)cc(S(=O)(=O)N3CCCC(C(=O)Nc4ccc(OC)cc4OC)C3)c21 (stereo not drawn)	.	-17%	.	-2%	.	.
SMILES	ELG1 repair inh	DT40 TDP1 no CPT	HT1080-NT tox	DT40 TDP1 CPT	HT1080 IDH1KD tx	IL1B secr inh
O=C1C(=O)N(C2CCN(C(=O)c3ccc(F)cc3)CC2)CCN1Cc1ccc(F)cc1	.	-1%	.	-2%	.	.
COc1ccc(-c2csc(NC(=O)Nc3ccccc3)n2)cc1	-1%	-20%	-4%	-29%	-10%	-6
COc1ccc(S(=O)(=O)N2CCCCCC2)cc1NC(=O)CCCOc1ccccc1	-7%	?	-3%	-26%	0%	13
CCOC(=O)c1c(NC(=O)CC)sc(C(C)=O)c1C	-8%	?	-1%	?	-1%	-18
O=C(COc1ccc2ccccc2c1)N/N=C/C1CC=CCC1 (stereo not drawn)	-1%	0%	15%	-2%	2%	6
COc1cc(C2SCC(=O)N2CCc2ccc(OC)c(OC)c2)ccc1O (stereo not drawn)	?	-8%	3%	4%	14%	61
COc1ccc(CCNC(=O)CCOc2cc(C)ccc2C)cc1OC	-3%	-18%	-1%	-18%	-6%	7
C(=C\c1ccccc1)/CN1CCN(C(c2cccc3ccccc23)c2nnnn2C2CCCC2)CC1 (stereo not drawn)	.	9.2µM*	?	21µM*	?	?
COc1ccc(OC)c(-c2cc(C(=O)NCCN3CCOCC3)no2)c1	19%	-28%	2%	-8%	-1%	0
CCC(=O)N1CCCC1(C)C(=O)Nc1cc(OC)ccc1OC (stereo not drawn)	.	-11%	23%	9%	21%	9
COC(=O)Cc1cc(=O)oc2cc(O)ccc12	8%	-8%	-1%	-1%	8%	-70*
Cc1ccc(NC(=O)c2cccs2)cc1NC(=O)c1cccc(F)c1	6%	?	4%	-11%	1%	0
CC1(C(=O)Nc2ccc(Cl)c(Cl)c2)CCN1Cc1cc2ccccc2o1 (stereo not drawn)	.	-24%	18%	-14%	2%	0
O=C(Nc1cccc(Cl)c1)c1ccccc1	?	-24%	8%	-23%	13%	6
Cc1ccc(C(C)C)c(OCC(=O)Nc2ccc3c(c2)nc(CN2CCCC2)n3C)c1	13µM*	15µM*	16µM*	?	23µM*	-50*
CCCOc1ccc(C2c3c(oc4cc(C)c(C)cc4c3=O)C(=O)N2CCCN(C)C)cc1 (stereo not drawn)	2%	?	2%	?	-2%	-15
